High-throughput results as filed in PubChem.
ELG1 DNA repair – ELG1-dependent DNA repair inhibition | HEK293T ELG1-luciferase reporter, luminescence, 16 h; DNA damage induced by 5-fluorouridine | Potency, µM (top dose mostly 46.1 µM), usual class: inhibitors | hit rate 2.3% among 330,000 | AID 504467; note: nearly all actives have a fitted effect of over 55% in size
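Luminescence from the luciferase reporter, measured 30 min after ONE-Glo reagent at room temperature, was the read-out. Beforehand, 2,000 cells per well were exposed for 16 hr at 37 °C to 5-fluorouridine together with compound or vehicle.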
Nrf2 activator – activators of Nrf2 (ARE) signaling | Potency, µM (doses to about 46.1 µM), most hits filed as activators | hit rate 0.31% among 410,000 | AID 624171 | AREc32 ARE-luciferase reporter (MCF7-derived line), luminescence, 24 h; note: nearly all actives have a fitted effect of over 65% in size
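For detection, Steady-Glo was added and plates sat 30 min at RT; before that, AREc32_Fluc cells grown overnight in OPTI-MEM/5% FBS had been treated with 23 nL compound for 24 hr at 37 deg C.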
Nrf2 block – Nrf2 pathway inhibition. A549 ARE-Fluc reporter, luciferase luminescence, 18-24 h. Potency, µM (doses to about 46 µM), most hits filed as inhibitors. hit rate 2.1% among 360,000. AID 504444; note: nearly all actives have a fitted effect of over 60% in size
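Reporter: ARE-Fluc in A549. Exposure: 18-24 h, 37 °C, 5% CO2, 5% FBS OPTI-MEM. Readouts: fluorescent cytotoxicity (CellTiter-Fluor), then luminescent Nrf2 signal after BugLite.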
A549 viability – kills or reduces viability of A549 cells in Nrf2 counter-screen; hit rate 0.16% among 390,000; AID 504648; A549 ARE-Fluc cells, CellTiter-Fluor viability, 18-24 h; Potency, µM (titrated, usually from 46 µM), most hits filed as inhibitors
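A549 ARE_Fluc cells in 5% FBS OPTI-MEM were exposed to compounds in concentration-response for 18-24 h at 37 deg C. Viability was read by CellTiter-Fluor fluorescence (Ex 405/Em 525) after 30 min, before the luciferase read.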
mIDH1 inhibitor – inhibitors of human mutant IDH1 R132H; IDH1-R132H enzyme, NADPH consumption, diaphorase/resazurin fluorescence; Potency, µM (titrated, usually from 76.6 µM), most hits filed as inhibitors; hit rate 0.093% among 390,000; AID 602179; note: nearly all actives have a fitted effect of over 65% in size
Target sequence (O75874 whole entry R132H, stated change not applied): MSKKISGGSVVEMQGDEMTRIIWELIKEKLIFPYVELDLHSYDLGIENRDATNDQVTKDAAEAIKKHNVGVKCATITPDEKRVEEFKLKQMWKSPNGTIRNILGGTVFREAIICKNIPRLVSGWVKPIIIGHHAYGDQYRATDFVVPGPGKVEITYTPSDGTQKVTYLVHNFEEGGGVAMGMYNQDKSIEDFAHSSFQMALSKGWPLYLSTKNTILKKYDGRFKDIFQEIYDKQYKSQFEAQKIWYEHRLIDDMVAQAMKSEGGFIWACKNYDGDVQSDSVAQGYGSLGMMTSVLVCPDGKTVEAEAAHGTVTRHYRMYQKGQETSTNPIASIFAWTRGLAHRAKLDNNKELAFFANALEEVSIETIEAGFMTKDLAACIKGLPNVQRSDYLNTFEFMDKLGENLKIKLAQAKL
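IDH1-R132H (0.5 ug/mL) preincubated 30 min with compound, then NADPH (0.016 mM) and alpha-KG (2 mM) added; 80 min at RT, pH 7.5. Remaining NADPH coupled via diaphorase/resazurin to fluorescence (540/590 nm); concentration-response curves normalized to no-enzyme control.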
Numbers stand for hits; – = inactive; ? = inconclusive; · = no result shown; [ ] = dose if it differs, or a comment. Most compounds without a hit are left out; they make up all but 3.8% or so of the library. Calls come from the whole dose curve; as a rule, active = well fitted curve in the direction sought with a large enough effect; inconclusive = small, poorly fitted or top-dose-only effect, or another doubt; inactive = no such curve, though single readings can be large; an effect the other way counts as inactive or inconclusive.

SMILES | ELG1 DNA repair | Nrf2 activator | Nrf2 block | A549 viability | mIDH1 inhibitor
COc1ccc2cc(/C(C)=N/NC(=S)Nc3cc(S(=O)(=O)N4CCOCC4)ccc3N3CCOCC3)ccc2c1 | 4.6µM | · | · | · | ·
COC(=O)C(Cc1ccccc1)NCC(=O)Nc1cccc(Cl)c1C (stereo not given) | – | – | – | – | –
O=C(Cc1ccccc1[N+](=O)[O-])OCc1cccc([N+](=O)[O-])c1 | – | · | · | · | ·
C[C@@H]1COC(=O)[C@@H](NC(=O)OCC2c3ccccc3-c3ccccc32)C/C=C\C[C@@H](CC(=O)N(CCO)Cc2ccccc2)C(=O)N1 | ? | – | – | – | –
Cc1ccc(-c2cc(C(=O)NNC(=O)c3csc(N4CCOCC4)n3)c3ccccc3n2)cc1 | ? | – | 21µM | – | –
Cc1ccc(Nc2c3c(nc4nncn24)CCC3)c(C)c1 | · | – | – | – | –
c1nc(NCCCN2CCOCC2)c2cc(-c3ccc4c(c3)OCO4)ccc2n1 | · | · | – | – | ·
CCCN1/C(=C2/SC(=S)N(CC)C2=O)C=Cc2ccccc21 | – | – | ? | 18µM | –
COC(=O)c1sc(N)c(C(=O)OC)c1COC(=O)[C@@H](NS(=O)(=O)c1cccc(Cl)c1)C(C)C | 14.6µM | – | – | – | –
CCOc1ccccc1NC(=O)c1cnn2c(C(F)F)cc(-c3ccccc3)nc12 | · | – | – | – | –
C/C(=N\NC(=O)C1COc2ccccc2O1)c1ccccn1 (stereo not given) | ? | ? | 9.2µM | ? | –
O=S(=O)(c1ccccc1)N1CCN(c2nnc(-c3ccccc3)c3ccccc23)CC1 | 23µM | – | ? | – | –
O=C(CN1c2ccccc2Sc2ccccc21)NNC(=O)Nc1ccc(Cl)c(Cl)c1 | – | – | ? | – | –
O=c1oc(CCO)cc2ccc(C#Cc3ccsc3)cc12 | ? | 2.5µM | – | – | –
COc1cc(/C=C2\SC(N)=NC2=O)ccc1O | 10µM | – | – | – | –
O=C(COc1ccc([N+](=O)[O-])cc1)Nc1cccc2cccnc12 | · | – | ? | – | –
O=C(CSc1nc2ccccc2c(=O)n1Cc1ccco1)c1ccccc1 | ? | – | 18µM | –[1.84 µM] | –
CC(=O)N1c2ccc(S(=O)(=O)N3CCC(C(=O)NCc4ccccc4Cl)CC3)cc2CC1C (stereo not given) | 23µM | – | ? | – | –
CC(C)COc1ccc(C(=O)N(CC(=O)Nc2ccccc2C(F)(F)F)Cc2ccco2)cc1 | – | – | 18µM | ? | –
Cc1ccc(CCS(=O)(=O)c2ccc(C(C)(C)C)cc2)cn1 | ? | – | 8.2µM | – | –
C=C1CN(C(C(=O)OC)C(C)C)S(=O)(=O)c2ccc(F)cc21 (stereo not given) | · | · | – | – | ·
COc1cccc(N2CCN(C(=O)c3ccc(CS(=O)Cc4ccccc4Cl)o3)CC2)c1 (stereo not given) | ? | – | ? | – | –
CCOC(=O)c1sc(NC(=O)c2ccc(S(=O)(=O)N(C)C)cc2)cc1C | 16µM | – | ? | – | –
CN(c1cccc(NC(=O)CN(c2ccc(F)cc2)S(C)(=O)=O)c1)S(C)(=O)=O | – | – | – | – | –
CCc1ccc(C(=O)Nc2ccc(OC)c(S(=O)(=O)N3CCOCC3)c2)cc1 | ? | – | ? | – | –
SMILES | ELG1 DNA repair | Nrf2 activator | Nrf2 block | A549 viability | mIDH1 inhibitor
CCc1c(C)nc2nncn2c1NCc1ccc(Cl)cc1 | · | – | 8.2µM | – | ·
CC(=O)c1sc(NC(=O)c2c(-c3ccccc3)c(-c3ccccc3)nn(C)c2=O)nc1C | · | – | – | – | –
COc1ccc(NC(=O)C(OC(=O)CNC(=O)c2ccccc2)c2ccccc2)cc1F (stereo not given) | · | · | – | – | ·
COCCCNc1ncnc2c1[nH]c1ccccc12 | – | · | · | · | ·
Cc1ccc(S(=O)(=O)N=Nc2c(O)[nH]c3ccccc23)cc1 | – | – | – | – | 46µM
Cc1ccc(S(=O)(=O)N(C)C)cc1NC(=O)C(C)OC(=O)c1ccc2c(=O)n3c(nc2c1)CCC3 (stereo not given) | · | – | – | – | –
Nc1cc2c3c(cccc3c1)C(=O)N(CCN1CCCC1)C2=O | ? | – | 13µM | ? | –
O=C(COc1cccc(Cl)c1Cl)NC1CC1 | ? | – | – | – | –
COc1ccc(CCNC(=O)/C(C#N)=C2\N=C(NC(=O)c3ccco3)c3ccccc32)cc1 | 7.3µM | – | – | – | –
O=C(CN1C(=O)c2cccnc2Oc2ccc(Cl)cc21)NCCCc1ccccc1 | 18µM | – | ? | – | –
Cc1cc2oc(=O)cc(Cn3ncc(Cl)c(Cl)c3=O)c2cc1Cl | ? | 4µM | ? | ? | –
Brc1cccc(-c2nnc(-c3ccccc3)o2)c1 | ? | 3.16µM | ? | – | –
Cc1ccc2cccc(NC(=O)c3ccc(C#N)cc3F)c2n1 | · | – | ? | – | –
Cc1ccc(NC(=O)CCNC(=O)c2ccc(Br)cc2)cc1S(=O)(=O)N1CCOCC1 | ? | – | – | – | –
Cc1ccc(NS(=O)(=O)c2cc3c(cc2-c2cn[nH]c2)NC(=O)CO3)cc1C | · | · | – | – | ·
COc1ccc(C(=O)N(Cc2ccccc2)Cc2ccccc2)cc1COc1ccc(NC(C)=O)cc1 | · | · | ? | – | ·
CCc1ccc(NC(=O)C2CCN(c3ncnc4c3nc3n4CCCCC3)CC2)cc1 | 2.6µM | – | – | – | –
O=[N+]([O-])c1ccccc1/C=N/Nc1nccnc1Cl | ? | 6.3µM | · | – | –
